# IP6K1 inh: inhibitors of human IP6K1; IP6K1 kinase, ADP-Glo luminescence, 2 h; stronger effect = lower value; activity change, % (series mostly up to about 58 µM); 0.81% of 140,000 active; AID 1645851; in the data active = activity change below about -25%; also: % is scaled to controls: 0 for no effect and ±100 for the full control effect
# Target sequence (Q92551 whole entry, looked up): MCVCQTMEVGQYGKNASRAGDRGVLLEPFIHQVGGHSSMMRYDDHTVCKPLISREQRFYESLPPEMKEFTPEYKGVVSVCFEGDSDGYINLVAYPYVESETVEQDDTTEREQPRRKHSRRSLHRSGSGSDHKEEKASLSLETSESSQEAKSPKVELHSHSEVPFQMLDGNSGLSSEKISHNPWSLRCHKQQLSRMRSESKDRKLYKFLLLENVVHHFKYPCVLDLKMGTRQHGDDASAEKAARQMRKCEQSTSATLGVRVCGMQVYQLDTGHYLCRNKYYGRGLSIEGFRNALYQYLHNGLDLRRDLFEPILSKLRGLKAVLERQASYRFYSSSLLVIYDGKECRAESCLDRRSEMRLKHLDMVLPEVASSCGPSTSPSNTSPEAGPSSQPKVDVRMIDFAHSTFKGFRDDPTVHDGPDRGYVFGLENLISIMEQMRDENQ
#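 ADP-Glo luminescence measures ADP made by human IP6K1 during a 2 h RT reaction with ATP/IP6 (mix at 1.3 mM/130 uM); top library doses 57.5 and 19.1 uM final.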
# HEK293 viab: counter-screen for SNCA expression inhibitors: cell viability. HEK-293-SNCA-luc viability, GF-AFC fluorescence, 24 h. Potency, µM (titrated, usually from 57.1 µM), for inactives: at the highest dose activity change, negative = cytotoxicity, most hits filed as cytotoxic. 0.12% of 150,000 active. AID 1671193;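 also: potency is read from the fitted curve at half-maximal effect; 0% = DMSO-treated cells and -100% = medium-only wells without cells; nearly all actives have a fitted effect of over 30% in size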
#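 HEK-293-SNCA-luc cells (1500/well) plated 24 h, then exposed 24 h to a dilution series; GF-AFC added 30 min at 37C, fluorescence 405/540 nm; normalised to medium-only and DMSO wells, Hill fit.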
# KDM5B inhibitor: blocks human KDM5B histone demethylase activity; Q9UGL1; KDM5B demethylase, FDH-coupled NADH fluorescence (FDH is formaldehyde dehydrogenase); Potency, µM (series often up to 57.7 µM), usual class: inhibitors; 2.6% of 220,000 active; AID 1347165; also: potency is read from the fitted curve at half-maximal effect; 0% is about no effect; nearly all actives have a fitted effect of over 70% in size
#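 Coupled FDH/NAD⁺ fluorescence readout. KDM5BΔAP 200 nM final; compound titration, 10 min RT preincubation; substrate mix 12.5 µM H3K4me3, 25 µM 2-OG, 50 µM Fe(II), 100 µM ascorbate, 0.25 mM NAD⁺, 0.25 U/mL FDH; ΔRFU over 30 min.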
# SNCA expr inh: reduces expression of the alpha-synuclein gene; HEK-293 SNCA-luciferase knock-in, luminescence, 24 h; Potency, µM (titrated, usually from 57.2 µM), for the others: at the highest dose activity change, negative = inhibition, actives largely listed as inhibitors; 0.17% of 140,000 active; AID 1671194;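 also: potency is read from the fitted curve at half-maximal effect; plate controls were DMSO cells for no effect and cell-free wells for full effect; nearly all actives have a fitted effect of over 45% in size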
# * = called active by the depositor; i = inactive; ? = inconclusive; . = no result shown; ! = not confirmed by another sample; [ ] = remark or other dose. In the library only some 2.9% were active in any assay of this set; here they are far more common. Unless noted, calls follow the shape of the dose curve; as a rule, active = well fitted curve in the direction sought with a large enough effect; inconclusive = small, poorly fitted or top-dose-only effect, or another doubt; inactive = no such curve, though single readings can be large; an effect the other way counts as inactive or inconclusive.
SMILES,IP6K1 inh,HEK293 viab,KDM5B inhibitor,SNCA expr inh
CN1CCC(NC(=O)C2(C)CN(Cc3ccccc3)Cc3ccc(Nc4ccccc4)nc32)CC1 (centres undefined),-12,-27%,?,-18%
CCCNC(=O)NCC1c2cc(OC)c(OC)cc2CCN1C(=O)NCC (centres undefined),4,1%,i,-6%
CC(NC(=O)C(=O)Nc1ccccc1Cl)c1ccccc1 (centres undefined),.,.,i,.
O=C(NC1CCOC2(CCOCC2)C1)c1cnc2c(O)cccn2c1=O (centres undefined),10,?,32µM*,-22%
CC(Oc1ccccc1)C(=O)N1CC(Oc2cccc(-c3nc(-c4ccccc4)no3)c2)C1 (centres undefined),-1,7%,22µM*,24%
COCC(=O)N1CC[C@H](c2nnc(-c3ccc(C)cc3)o2)C1,14,0%[87.6 µM],i,7%[87.6 µM]
O=C(Cc1ccccc1)N1CCC2(CC1)CN(c1ncccn1)CC2CO (centres undefined),19,-7%,22µM*,?
O=C(NCc1ccc(F)cc1)c1ccc2nnc(Cc3ccc(Cl)cc3)n2c1,-2,1%,.,3%
O=C(O)C1(O)CCN(c2ncc(F)c(N3CCOCC3)n2)CC1,16,7%,28µM*,13%
CCn1cc(CCC(=O)NCc2ccccc2OC)c2ccccc21,27,3%,?,2%
O=C(Nc1cccc(C(F)(F)F)c1)c1nc2c(o1)CCN(Cc1ccc(F)cc1)CC2,3,-24%[87.6 µM],40µM*,-18%[87.6 µM]
Cc1ccc(C)c(C(=O)NCc2nnc3c(-c4nc(C(C)C)no4)cccn23)c1,2,6%,?,7%
COc1ccccc1-c1nc(C(=O)N2CCCC2)n2ccncc12,-19,7%,?,-17%
Cc1nn2c(NCCc3ncc[nH]3)cc(-c3ccccc3)nc2c1C,-1,3%,32µM*,?
COc1ccc([C@@H](NC(=O)c2ccc3nccn3c2)C2CC(O)C2)cn1 (some centres undefined),16,6%,20µM*,-4%
CN1[C@@H](CCC(=O)N2CCc3ccccc32)CNC(=O)[C@@H]2[C@H]1CCN2Cc1cccs1,4,-11%,i,7%
Cc1c(-c2ccccc2)[nH]c2c(CNC(=O)Cn3ccc(=O)[nH]c3=O)cc(Cl)cc12,-13,4%,28µM*,-2%
CN(C)C(=O)Cc1c[nH]c2ncc(-c3cccnc3)cc12,0,10%[87.6 µM],i,-24%[87.6 µM]
O=C(c1cc(-c2ccccc2)c(-c2ccccc2)s1)C(c1ccccc1)c1ccccc1,.,.,i,.
Cc1ccc(-c2ccc3nnc(CNC(=O)c4cccc(N(C)C)c4)n3n2)cc1,-9,-26%,i,59%
CN1CCN(c2ccc3ncc(Nc4ccc(OC(F)(F)F)cc4)n3n2)CC1,-12,-2%[87.6 µM],32µM*,-29%[87.6 µM]
CCC(C)NC(=O)c1ccc(-c2cccc(C#N)c2)o1 (centres undefined),13,-9%,25µM*,35%
CN(C)Cc1nnc(C2CC(NC(=O)c3ccc4c(c3)CCC4)C2)n1C (centres undefined),18,-11%,i,0%
CNC(=O)c1cccc(-c2cnc(Nc3cccnc3OC)c3c2CCO3)c1,-5,?,35µM*,2%[87.6 µM]
CCn1cc(-c2ccc(F)cc2)cc1C(=O)NCc1cccnc1,22,-1%,i,5%
SMILES,IP6K1 inh,HEK293 viab,KDM5B inhibitor,SNCA expr inh
COC(=O)c1sccc1NC(=O)N1CCCC1c1noc(COc2ccc(F)cc2)n1 (centres undefined),7,-7%,32µM*,3%
C[S+](=O)([O-])c1ccc(-c2cc3c(cn2)CN(CCc2ccccc2)CCN3)cc1,2,-24%[87.6 µM],40µM*,-2%[87.6 µM]
O=C(CSc1ccc2ccccc2c1)OCC(=O)c1ccc2c(c1)OCCO2,.,.,i,.
COCCN1Cc2nc(Nc3ccc(C(F)(F)F)cc3)ccc2OCC1=O,-17,-13%[87.6 µM],25µM*,6%[87.6 µM]
Cc1ccc(NC(=O)Cn2ccn3nc(-c4ccccc4)c(CO)c3c2=O)c(C)c1,-2,4%,32µM*,-18%
COc1cc(Cl)ccc1-c1cccc(COc2cnc3c(ccn3CC(=O)O)c2)c1,-15,3%[87.6 µM],35µM*,2%[87.6 µM]
Cc1noc(C)c1-c1cc2c(cc(C)n2C)c(-c2cccc([S+](C)(=O)[O-])c2)n1,-9,5%[87.6 µM],25µM*,55%[87.6 µM]
NC(=O)c1cccc2[nH]c([C@H]3CCN(Cc4cccc(Cl)c4)C3)nc12,14,-25%[87.6 µM],35µM*,-2%[87.6 µM]
COc1ccccc1C(=O)N1CCN(c2oc(-c3ccccc3OC)nc2C#N)CC1,.,.,i,.
CC(C)[C@@H]1C[C@@H]2C[C@@H](NCc3ccccc3)C[C@]2(c2ccccc2)CO1,9,.,.,.
Cc1cccc(C)c1NC(=O)Cn1c(=O)n(Cc2ccc(C(=O)NCc3ccco3)cc2)c(=O)c2sccc21,39,-28%,i,?
Cn1cc(CN(C(=O)c2ccc3nc(-c4ccccc4)cn3c2)C2CC2)cn1,-11,2%,?,19%
COc1ccc(C2Cn3nnc(-c4noc(-c5ccc(C)cc5C)n4)c3CO2)cc1 (centres undefined),2,10%,?,-8%
O=C(NCc1cccnc1)c1nc(-c2ccc(F)cc2)c2ccccn12,22,1%,28µM*,3%
CC1=C[C@@H](CN(C)Cc2cccnc2)[C@H](C(C)C)C[C@H]1Cc1nnc(-c2ccc([N+](=O)[O-])cc2)o1,16,?,13µM*,-11%
O=C(NCC1CCCCC1)c1cc(-c2ccc(F)cc2)c2nncn2n1,-7,-24%,.,15%
O=C1NC2(CCN(Cc3ccsc3)C2)Oc2ccccc21 (centres undefined),1,6%[87.6 µM],i,74%[87.6 µM]
O=c1cc(N2CCOCC2)oc2c(-c3cccc(F)c3)nccc12,-12,0%[87.6 µM],40µM*,8%[87.6 µM]
CN(C)Cc1nnc(C2CC(NC(=O)c3ccn(C)c(=O)c3)C2)n1C (centres undefined),6,-2%,32µM*,8%
O=C1NC2(CCCN(Cc3ccc(OC(F)(F)F)cc3)C2)COc2ccccc21 (centres undefined),8,7%,35µM*,3%
Cc1cccc(OCC(=O)N[C@@H]2CN(c3ncccn3)C[C@H]2CN(C)C)c1,26,-11%,22µM*,1%
COc1ccc(NC(=O)CSc2nnc3c4c5c(sc4ncn23)CCCC5)cc1,.,.,i,.
CC(C)(C)c1nc(C(=O)NCc2ccc(F)cc2)n2ccncc12,-8,4%,100µM*,-8%
CC(C)c1nccn1CCCNC(=O)c1ccc(-c2ccc(F)cc2)nc1,-5,?,i,4%
O=C(COC(=O)c1ccc(S(=O)(=O)C(F)F)cc1)c1ccc(F)cc1,.,.,i,.
COCCN1Cc2ccc(NCC(C)C)nc2C(C)(C(=O)Nc2cccc(F)c2)C1 (centres undefined),6,-3%[87.6 µM],32µM*,-17%[87.6 µM]
O=C(NCCc1ccc(Cl)cc1)c1ccc2nnc(Cc3ccc(Cl)cc3)n2c1,0,-4%[12.5 µM],.,-6%

# High-throughput results from PubChem BioAssay.
